uPA generation – inhibitors of cell surface uPA generation. cell surface uPA generation assay, qHTS. Potency, µM (doses to about 38.3 µM), most hits filed as inhibitors. 330,000 compounds, 0.31% hits; active = well fitted inhibition curve with a large enough effect; inconclusive = small, poorly fitted or top-dose-only effect; inactive = no such curve, though single readings can be large or run the other way; tested in mouse RAW 264.7 cells; also: nearly all actives have a fitted effect of over 55% in size
ELG1 genotoxic – genotoxicity induction in ELG1-luciferase HEK293T cells; HEK293T ELG1-luciferase reporter, luminescence, 16 h; Potency, µM (doses to about 46 µM), actives largely listed as activators; 330,000 compounds, 1.3% hits; AID 504466; also: nearly all actives have a fitted effect of over 60% in size
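Genotoxic stress is detected as increased luminescence from luciferase-tagged ELG1 in HEK293T cells, measured with ONE-Glo after a 16 hr treatment at 37 °C.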
SMN2 splice enh – increases expression of the SMN2 splice variant | HEK293 SMN2-luciferase splicing reporter, luminescence, 30-36 h | Potency, µM (top dose mostly 46.1 µM), most hits filed as activators | 210,000 compounds, 2.8% hits; also: nearly all actives have a fitted effect of over 55% in size
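qHTS luciferase splicing reporter: luminescence rises when SMN2 exon 7 is included in transfected HEK293 cells. Compound exposure lasted 30-36 h at 37C, with 4.5 mM final sodium butyrate as control, followed by a ONE-Glo read.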
Rab9 prom act – activators of Rab9 promoter. Huh7 Rab9 promoter-luciferase reporter, luminescence, 24 h. Potency, µM (highest dose often 9.22 µM), most hits filed as activators. 320,000 compounds, 2.8% hits. AID 485297; also: nearly all actives have a fitted effect of over 60% in size
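Huh7 cells stably carrying Rab9 promoter–luciferase reporter, plated 1500 cells/well, compound added after 2 h and incubated 24 h at 37 °C; luciferase luminescence then read after 10 min with detection reagent.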
NPC1 promoter act – activators of NPC1 promoter | Potency, µM (titrated, usually from 9.22 µM), most hits filed as activators | 320,000 compounds, 2.4% hits | Huh7 NPC1 promoter luciferase reporter, 24 h | AID 485313; also: nearly all actives have a fitted effect of over 60% in size
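Cells: Huh7 expressing luciferase under the NPC1 promoter, 1500/well. Seeded 2 h, compound added, incubated 24 h at 37 °C. Luciferase reagent, 10 min ambient, then luminescence.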
FLuc counter – firefly luciferase modulation, counter-screen for miR-21 project; 360,000 compounds, 6.9% hits; P08659; Potency, µM (top dose mostly 57.5 µM), usual class: inhibitors; purified FLuc, Km substrates, luminescence inhibition; also: nearly all actives have a fitted effect of over 55% in size
Target sequence (P08659 whole entry, looked up): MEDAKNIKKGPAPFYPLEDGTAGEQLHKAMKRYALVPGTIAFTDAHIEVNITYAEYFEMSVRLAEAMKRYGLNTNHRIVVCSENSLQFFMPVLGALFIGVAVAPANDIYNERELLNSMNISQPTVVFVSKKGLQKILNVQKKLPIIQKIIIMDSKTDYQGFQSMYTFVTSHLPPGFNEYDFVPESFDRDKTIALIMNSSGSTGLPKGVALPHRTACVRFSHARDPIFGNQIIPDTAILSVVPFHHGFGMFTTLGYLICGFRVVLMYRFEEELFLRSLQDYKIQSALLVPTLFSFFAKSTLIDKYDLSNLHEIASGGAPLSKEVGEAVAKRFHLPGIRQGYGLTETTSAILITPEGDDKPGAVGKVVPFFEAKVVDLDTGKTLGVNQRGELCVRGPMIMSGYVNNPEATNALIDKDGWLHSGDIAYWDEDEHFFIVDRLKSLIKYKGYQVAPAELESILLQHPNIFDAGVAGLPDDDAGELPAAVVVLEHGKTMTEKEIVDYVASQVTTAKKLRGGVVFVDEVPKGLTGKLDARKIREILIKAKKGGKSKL
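Purified P. pyralis luciferase (10nM final) with 10uM D-luciferin and 10uM ATP (Km levels) in 50mM Tris acetate pH 7.5, 10mM Mg acetate, 0.01% Tween-20, 0.05% BSA; qHTS 6-point titration, ~60 µM downward; luminescence read.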
Numbers stand for hits; . = inactive; ? = inconclusive; / = no result shown; [ ] = remark or other dose. Only some compounds are listed: those with a hit (about 7.3% of all), similar ones and a draw of the others. Unless noted, calls follow the shape of the dose curve; as a rule, active = well fitted curve in the direction sought with a large enough effect; inconclusive = small, poorly fitted or top-dose-only effect, or another doubt; inactive = no such curve, though single readings can be large; an effect the other way counts as inactive or inconclusive.

SMILES	uPA generation	ELG1 genotoxic	SMN2 splice enh	Rab9 prom act	NPC1 promoter act	FLuc counter
CC(C)(C)/C(O)=C/c1nc2ccccc2oc1=O	.	.	/	.	.	.
COc1ccc(OC)c(NC(=O)CSc2nc3[nH]c(=O)[nH]c(=O)c3s2)c1	.	/	/	/	/	/
Cc1cc(C(=O)N/N=C/c2cccn2C)n[nH]1	.	.	?	?	.	?
CCc1ccc(NCc2cc3cc4c(cc3n(CC(=O)Nc3cccc(OC)c3)c2=O)OCO4)cc1	/	/	/	/	/	.
CCC(=O)Nc1ccccc1C(=O)OC(c1ccccc1)c1ccccc1	.	.	.[1.84 µM]	.	.	.
CCc1ccc(-c2cc(C(=O)NN3CCOCC3)c3ccccc3n2)cc1	.	.	.	.	.	4.78µM
C=CCOc1c(Cl)cc(CNc2nccs2)cc1OC	.	.	.	.	.	.
Cc1cc(C)c(NC(=O)CSc2nc(=O)n(Cc3ccco3)c3c2CCC3)c(C)c1	/	/	/	/	/	.
COc1ccc(NC(=O)c2ccc3nc(C)sc3c2)cc1	.	?	/	1µM	1µM	?
CC1=NN(c2ccccc2)C(=O)/C1=C/c1cccc(C)c1	.	.	/	.	.	24µM
Cc1nc2cc3nc(C)sc3cc2s1	.	?	?	4µM	?	12µM
CCN1C(=O)/C(=C\c2ccc(-c3cccc(C(=O)OC)c3)o2)SC1=Nc1ccc(C(=O)O)cc1	/	.	/	.	.	.
CCn1nc(C)c(CCN(C)C(=O)Nc2cccc(Cl)c2C)c1C	/	/	/	/	/	.
COc1cc(/C=C/c2sc3ccccc3[n+]2CCCS(=O)(=O)[O-])ccc1O	.	.	.	.	.	13.5µM
CCN=c1scc(-c2ccc(F)cc2)n1/N=C/c1ccccn1	.	10µM	13µM	3.2µM	2.5µM	9.5µM
COc1cc(-c2nc(-c3ccc4c(c3)-c3ccccc3S4(=O)=O)c(-c3ccccc3)[nH]2)cc(OC)c1OC	.	.	.	.	.	4.8µM
COc1ccc(NC(=O)c2oc3ccc4c(c3c2C)C(=O)CC(C)(C)O4)cc1OC	/	/	/	/	/	0.43µM
O=C(CSc1nnc2[nH]c(=O)cc(-c3ccccc3)n12)Nc1ccccc1C(F)(F)F	/	/	/	/	/	2.7µM
O=C(NC(=O)c1ccccc1)NC1(C(F)(F)F)OCCO1	/	?	16µM	4µM	2.5µM	11µM
O=C(Nc1nc2ccccc2s1)c1cc2c(s1)-c1ccccc1OC2	.	13µM	.	?	.	.
O=Cc1ccccc1OCc1ccc2c(c1)OCO2	?	13µM	/	.	.	1.3µM
CC(=O)Nc1ccc(Nc2cc(C)nc3c(-c4ccc(Cl)cc4)cnn23)cc1	.	.	?	2.5µM	2.2µM	.
C=CCn1c2ccccc2c(=O)c2cc(C#CC[C@@H](C)O)ccc21	3.98µM	?	/	?	3.16µM	2.13µM
Cc1ccccc1OCC(=O)Nc1nnc(S(=O)(=O)N(C)c2ccccc2)s1	/	/	/	/	/	0.953µM
COc1cc(NC(=O)c2ccccc2Cl)ccc1NC(=O)c1cccs1	.	?	22µM	2.8µM	?	13µM
SMILES	uPA generation	ELG1 genotoxic	SMN2 splice enh	Rab9 prom act	NPC1 promoter act	FLuc counter
CN(C)c1cc(O)c(C(=S)Nc2ccccc2)c(N(C)C)c1	.	.	.	.	.	24µM
O=C(N/N=C/c1ccc([N+](=O)[O-])o1)c1sc2ccccc2c1Cl	?	.	/	.	.	.
CCCCNC(=O)Nc1ccccc1CC	.	.	/	.	.	.
CC(C)c1ccc(/C=N/NC(=O)c2ccccn2)cc1	.	?	/	0.32µM	0.14µM	0.38µM
COc1cc(NC(=O)Cn2c(=O)nc(-c3ccccc3F)c3cc(Cl)ccc32)cc(OC)c1	/	/	/	/	/	.
NC(=S)c1ncc(C(F)(F)F)cc1Cl	.	.	/	.	.	.
Cc1ccc(C)c(CS(=O)(=O)c2cn(CC(=O)N(C(C)C)C(C)C)c3ccccc23)c1	/	/	/	/	/	.
CCCc1nc(Nc2nc3ccccc3o2)nc(C)c1C(=O)OCC	/	?	?	1.8µM	?	2.7µM
Cc1cccc(-c2nnc(NC(=O)c3cccs3)s2)c1	.	.	?	.	.	7.6µM
COc1ccc(C(=O)Nc2ccc(N3CCN(C(C)=O)CC3)cc2)cc1[N+](=O)[O-]	/	.	.	.	.	.
Clc1nc(NCCc2ccccc2)c2cn[nH]c2n1	.	/	/	/	/	/
Cc1ccc(NC(=O)c2cccc(NC(=O)CC3SC(N4CCCCC4)=NC3=O)c2)nc1 (centres undefined)	.	.	/	.	.	11µM
N#Cc1c(/N=C/c2ccc(-c3ccccc3C(=O)O)o2)sc2c1CCCC2	.	15µM	/	0.71µM	1.8µM	0.76µM
COc1ccc(-c2cc3cc(OC)c(OC)cc3cn2)cc1	.	.	/	/	/	/
O=C(CCNS(=O)(=O)c1ccc2c(c1)CCCC(=O)N2)NCc1ccccc1Cl	/	/	/	/	/	.
Cc1noc(NS(=O)(=O)c2ccc(N/C=C\C(=O)c3cccc4ccccc34)cc2)c1C	.	.	.	.	.	13µM
CCCCNC(=O)c1ccc2c(c1)S(=O)(=O)c1ccccc1C2=O	.	.	/	.	.	15.1µM
Cc1ccc(NC(=O)Cn2c(=O)n(CCCCCC(=O)NCc3ccc(F)cc3)c(=O)c3sccc32)cc1C	/	/	.	/	/	.
COc1ccc(S(=O)(=O)n2nc(C)c(S(=O)(=O)N3CCCCCC3)c2C)cc1OC	/	/	/	/	/	.
Cc1cc(N2CCN(C)CC2)nc2ccc(NC(=O)Nc3ccccc3)cc12	/	/	/	/	/	4.8µM
Cc1cnc(NC(=O)CCCc2nc3ccccc3s2)s1	.	.	?	.	.	?
COc1cc(/C=N/NC(=O)c2cc(-c3cccs3)nc3ccccc23)ccc1O	?	.	/	.	.	6.7µM
COc1ccccc1C(=O)Nc1ccccc1SC(=O)c1ccccc1OC	?	12µM	/	?	?	5.4µM
O=C(NC1CCCCC1)c1cc(Nc2cccc(C(F)(F)F)c2)nc2ccccc12	/	/	/	/	/	.
Cc1ccc(C)c(N2CCN(c3ncnc4c3cnn4-c3ccccc3)CC2)c1	.	.	.	.	.	.
SMILES	uPA generation	ELG1 genotoxic	SMN2 splice enh	Rab9 prom act	NPC1 promoter act	FLuc counter
CCc1ccc(NC(=O)CSC2=Nc3ccccc3C3=NC(CCC(=O)NCc4ccco4)C(=O)N23)cc1 (centres undefined)	/	/	/	/	/	.
O=C(NCc1ccco1)/C(=C\C=C\c1ccccc1)NC(=O)c1ccccc1Br	.	.	.	.	.	27µM
COc1ccc(Cl)cc1NC(=O)C1CCCN(c2ncnc3onc(C)c23)C1 (centres undefined)	/	/	/	/	/	.
Cc1cccc(N2NC(=O)/C(=C/c3ccc(-c4ccc(Cl)c(C(=O)O)c4)o3)C2=O)c1	.	.	.	.	.	23.9µM
COc1ccc(/C=N/Nc2ccccc2C(=O)O)cc1Cn1cc([N+](=O)[O-])cn1	.	.	/	.	.	19µM
Cc1ccc(OCc2cn3cccnc3n2)cc1	.	18.4µM	8.91µM	2.82µM	3.55µM	21.3µM
Oc1ccc(Br)cc1-c1cc(-c2ccccc2Cl)[nH]n1	.	.	/	.	.	?
Cc1c(NC(=S)NC(=O)c2sc3ccccc3c2Cl)cccc1C(=O)O	?	?	3.98µM	?	?	0.757µM
c1ccc(Nc2nnc(-c3cccnc3)s2)cc1	.	?	/	0.4µM	1µM	1.7µM

Screening data (PubChem)
